From PubChem BioAssay (NCI)
Compounds without any hit were thinned out: in the full panel of roughly 83,000, 20% have a hit.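 Growth was measured after 48 h exposure to one concentration of compound in 96-well plates. Values under 10 count as active.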 A number with no mark means an inactive call. Calls of active or inactive are those of the source.

Legend:
Assay in all cases: NCI-60 one-dose screen, 48 h (100 = growth as untreated, 0 = no growth, -100 = all killed)
[1] = tested on: NCI-H23 lung; conditions: 10 µM unless noted
[2] = tested on: NCI-H226 lung; conditions: 10 µM unless noted
[3] = tested on: NCI-H322M lung; conditions: 10 µM unless noted
[4] = tested on: HOP-62 NSCLC; conditions: 10 µM unless noted
[5] = tested on: NCI-H460 lung; conditions: 10 µM unless noted
[6] = tested on: HOP-92 NSCLC; conditions: 10 µM unless noted
[7] = tested on: NCI-H522 lung; conditions: 10 µM unless noted
[8] = tested on: A549/ATCC NSCLC; conditions: 10 µM unless noted
[9] = tested on: 786-0 renal; conditions: 10 µM unless noted
[10] = tested on: COLO 205 colon; conditions: 10 µM unless noted
[11] = tested on: DU-145 prostate; conditions: 10 µM unless noted
[12] = tested on: K-562 leukemia; conditions: 10 µM unless noted
[13] = tested on: MALME-3M melanoma; conditions: 10 µM unless noted
[14] = tested on: MDA-MB-231 breast; conditions: 10 µM unless noted
[15] = tested on: RXF 393 renal; conditions: 10 µM unless noted
[16] = tested on: SF-268 CNS; conditions: 10 µM unless noted
[17] = tested on: SF-295 CNS; conditions: 10 µM unless noted
[18] = tested on: SF-539 CNS; conditions: 10 µM unless noted
[19] = tested on: UACC-257 melanoma; conditions: 10 µM
[20] = tested on: M14 melanoma; conditions: 10 µM unless noted

Row | Structure (SMILES) | growth [1] | growth [2] | growth [3] | growth [4] | growth [5] | growth [6] | growth [7] | growth [8] | growth [9] | growth [10] | growth [11] | growth [12] | growth [13] | growth [14] | growth [15] | growth [16] | growth [17] | growth [18] | growth [19] | growth [20]
1 | COc1ccc(/C=C\c2cc(OC)c(OC)c(OC)c2)c(NS(=O)(=O)c2ccc(C(C)(C)C)cc2)c1O | 23.5% | 44.9% | 64% | 81.9% | 8.21% (active) | 10.8% | -7.56% (active) | 27.4% | 24.4% | 1.63% (active) | -0.37% (active) | 13.2% | 108% | 8.45% (active) | 22.6% | 24.5% | 16.9% | 2.6% (active) | 65.7% | 14.9%
2 | Cc1cccc(NC(=O)c2sc3nc4c(cc3c2N)CCC4)c1C | 36% | 43.7% | 40.1% | 35.6% | 10.8% | 17.7% | -16.5% (active) | 18.6% | 42.7% | 6.68% (active) | 10.6% | 13.8% | 45.5% | 30.6% | -4.81% (active) | 35.1% | 4.77% (active) | 1.33% (active) | 54.8% | 19.1%
3 | CCC1CCc2nc3sc(C(=O)Nc4ccccc4C)c(N)c3cc2C1 (stereo not given) | 51.1% | 62.7% | 56.5% | 54.5% | 31.5% | 41.9% | 28.6% | 41.2% | 50.6% | 17% | 22.7% | 24.1% | 28.3% | 66.6% | 26.1% | 49.9% | 15.3% | 23.9% | 54.2% | 19.8%
4 | Cn1c(-c2nonc2NC(=O)c2ccc(F)cc2)nc2ccccc21 | 108% | 96% | 102% | 120% | 101% | 104% | 95.2% | 98.1% | 98.6% | 117% | 107% | 9.03% (active) | 123% | 129% | 109% | 109% | 98.5% | 103% | 97.2% | 106%
5 | COc1cc(NC(=O)CSc2nc3ccc(C)cc3c(=O)n2-c2ccccc2)cc(OC)c1OC | 84.1% | 82.6% | 101% | 91.2% | 101% | 49.5% | 68.7% | 83.9% | 89.4% | 111% | 110% | 87.1% | 90.5% | 77.3% | 86.2% | 86.2% | 92.2% | 93.6% | 83% | 79.9%
6 | O=C(CNC1CCCCC1)Nc1ccc(-c2nc3ccccc3s2)cc1 | 76.2% | 80.3% | 91.7% | 85.2% | 91.3% | 48.8% | 95.5% | 88% | 70.6% | 95.4% | 89.3% | 49.5% | 105% | 46.2% | 68.5% | 78.4% | 85.9% | 87.5% | 105% | 89.4%
7 | N=C(N)c1ccc(-c2ccc(-c3ccc(Cl)cc3)o2)nc1 | -81.9% (active) | -68.2% (active) | -94.5% (active) | -85.5% (active) | -91.6% (active) | -87.7% (active) | -78.9% (active) | -82.8% (active) | -85.1% (active) | -87.5% (active) | -98.4% (active) | 112% | -66.4% (active) | -90% (active) | -98.1% (active) | -95.6% (active) | -85.4% (active) | -92.4% (active) | -89% (active) | -88.3% (active)
8 | COc1ccc(OC)c(-c2ccc(-c3ccccc3N)c3[nH]c4ccccc4c23)c1 | 74.5% | 75.2% | 90.1% | 80.9% | 92.3% | 80.8% | 56.9% | 68.7% | 83.6% | 87.5% | 89.6% | 76.2% | 85% | 74.1% | 98.2% | 79.1% | 99.4% | 93.2% | 85% | 84.6%
